Experimental data from PubChem BioAssay AID686979 (National Center for Advancing Translational Sciences (NCATS), 2013).
In all, about 420,000 compounds went through this assay and about 50,000 (12%) were called active. Entries that show only a call come without a potency. Another 26% or so got no clear call; they are omitted. The call rests on the fitted dose curve; in most records, active means well fitted inhibition curve with a large enough effect; inconclusive means small, poorly fitted or top-dose-only effect; inactive means flat fitted curve, though single readings scatter. For the sample, actives were picked, then their nearest neighbours and some compounds at random.
Potency means the concentration at half of the fitted maximal effect.

Test: qHTS for Inhibitors of human tyrosyl-DNA phosphodiesterase 1 (TDP1): qHTS in cells in presence of CPT; further: nearly all actives have a fitted effect of over 55% in size
Conditions: chicken DT40 Tdp1-/-;hTDP1 cells + 20 nM CPT, ATP luminescence, 48 h; series mostly up to 46.2 µM
Summary of the method: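 Chicken DT40 Tdp1-/- cells complemented with human TDP1, 400 cells/well, exposed to compounds plus 20 nM camptothecin for at least 48 h at 37 C; viability read as ATP content by CellTiter-Glo luminescence.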
For `C#CCOCCOCCOCCNc1nc(N2CCN(C(=O)C([C@@H](C)O)n3cc([C@@H](N)CCCCN)nn3)CC2)nc(N2CCN(C(=O)[C@H](CCCCN)n3cc(CN)nn3)CC2)n1` (some centres undefined), the Potency was “inactive”.
With `CC(C)CNC(=O)CC(c1ccccc1)c1c(O)ccc2ccccc12` (centres undefined) the Potency was “inactive”.
In the case of `CCOC(=O)c1cc(=O)c2ccc(OCc3ccccc3)cc2o1`, the Potency was “inactive”.
In the case of `Cc1cc(C)c2c(=O)[nH]c(SCC(=O)Nc3ccc(Br)cc3)nc2n1`, the Potency was “inactive”.
For `Fc1ccc(CNc2nc3ccccc3n3nnnc23)cc1`, the Potency was “inactive”.
In the case of `Cc1ccccc1CNC(=O)Cn1c(C)c2cnn(-c3ccccc3)c(=O)c2c1C`, the Potency was “inactive”.
In the case of `CC(C)C(=O)Nc1oc(-c2ccccc2)cc1C#N`, the Potency was “inactive”.
With `O=C(N/N=C/c1ccc2c(c1)OCO2)c1ccc(Cn2cc([N+](=O)[O-])cn2)o1` the Potency was “inactive”.
With `Cn1c(CNC(=O)c2ccco2)nnc1SCC(=O)N1CCN(c2ccccc2)CC1` the Potency was “inactive”.
For `CCc1ccccc1OCC(=O)Nc1nnc(C2CC2)s1`, the Potency was “inactive”.
In the case of `O=C(O)c1cc(S(=O)(=O)NC2CCCc3ccccc32)ccc1O` (centres undefined), the Potency was “inactive”.
For `CC(=O)c1ccc(N2Cc3ccccc3C2)cc1`, the Potency was “inactive”.
For `O=C(NC1CCCCC1)C1CCC(CNS(=O)(=O)c2ccccc2)CC1` (centres undefined), the Potency was “inactive”.
With `COc1ccc(NC(=O)/C(C#N)=C\c2cc(OC)c(OCc3ccc(C(=O)O)cc3)cc2Br)cc1` the Potency was “inactive”.
For `CN1CCN(C(=O)c2ccccc2NC(=O)COc2ccccc2Cl)CC1`, the Potency was “inactive”.
In the case of `O=C(Nc1nccs1)C1CCCN1S(=O)(=O)c1cccc2cccnc12` (centres undefined), the Potency was “inactive”.
In the case of `Cc1cc(C)c2cc(CN(Cc3nnnn3Cc3ccc(F)cc3)C3CCCC3)c(=O)[nH]c2c1`, the Potency was 14.6 µM (active).
In the case of `O=C1CCC[C@@H]2CC(N3CCCCC3)C[C@@H]3CCN1[C@H]23` (some centres undefined), the Potency was “inactive”.
For `O=C(Nc1ccc2nc(SCC(=O)N3CCCc4ccccc43)sc2c1)c1ccc(Cl)cc1`, the Potency was 5.17 µM (active).
For `Cc1ccc(CNC(=O)CCc2c(C)nc3nc(CNC(=O)OC(C)(C)C)nn3c2C)cc1`, the Potency was “inactive”.
In the case of `Cc1cccc(NC(=O)c2cccc(S(=O)(=O)N3CCCC3)c2)n1`, the Potency was “inactive”.
With `COC(=O)c1ccc(Cn2c(SCC(=O)N(C)c3ccccc3)nc3ccccc32)cc1` the Potency was 20.6 µM (active).
For `Cc1c(Cl)c([N+](=O)[O-])nn1Cc1ccc(C(=O)N/N=C\c2cc(Cl)ccc2O)o1`, the Potency was 3.66 µM (active).
For `CC(=O)C1C(c2ccc(Cl)cc2)NC(=O)NC1(O)C(F)(F)F` (centres undefined), the Potency was “inactive”.
With `Cc1ccc(OCC(=O)Nc2ccc(S(=O)(=O)Nc3ccccn3)cc2)cc1` the Potency was “inactive”.
For `CC[C@]12c3[nH]c4ccc(Cl)cc4c3CCN1C(=O)[C@@H](CC(=O)NCCCOC)C[C@@H]2C(=O)N1CCN(C(=O)C2CC2)CC1`, the Potency was “inactive”.
In the case of `O=C(NCc1ccccn1)Nc1ccc(Cl)cc1`, the Potency was “inactive”.
With `CC(=O)NCC(=O)N(C)C(C(=O)Nc1ccc2c(c1)OCCO2)c1ccccc1` (centres undefined) the Potency was “inactive”.
In the case of `CCCCOc1ccc(NC(=O)[C@@H]2CCCN2C(=O)C2CCN(S(=O)(=O)c3ccc(C)cc3)CC2)cc1`, the Potency was “inactive”.
